In the emibetuzumab library of Makowski et al. (2022):
Some of the results follow. No count for the full screen is at hand.

B1: VH:VL chains; a variant is named by its letters at X, in order (parent)
chain 1: QVQLVQSGAEVKKPGASVKVSCKASGYTFTDYXMHWVRQAPGQGLEWMGXVNPNXXXTTYNQKFEGRVTMTTDTSTSTAYMELRSLRSDDTAVYYCARXNXLDXWGQGTTVTVSS
chain 2: DIQMTQSPSSLSASVGDRVTITCSVSSSVSSIYLHWYQQKPGKAPKLLIYSTSNLASGVPSRFSGSGSGTDFTLTISSLQPEDFATYYCQVYSGYPLTFGGGTKVEIK

Variants of: B1
Assay: yeast display scFab, FACS + sequencing
Settings: with MET
In short: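 Antigen binding was called positive for sequences present in both antigen-positive samples and negative for those present only in the input. These calls came from deep sequencing, in two replicates, of round-3 sorted and input populations from a heavy-chain CDR mutant scFab yeast surface library. The library was first enriched twice magnetically on HGFR-Fc-coated Protein A beads and then by FACS, gating the top 50% antigen-positive cells after 3 h labelling at room temperature with 1 nM HGFR-Fc plus anti-Myc in PBSB with 1% milk.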

Row | Variant | antigen binding call
1 | FARKSDSS | no binding
2 | DKKKDVVF | no binding
3 | FKTAGSAV chain 1 R67H | no binding
4 | YRRGSAVY | binds
5 | YRRGSYVY | no binding
6 | ATGGAALD | no binding
7 | YRKGGSAA | binds
8 | YRKGSSAA | binds
9 | VAEEDAGY | no binding
10 | DARGAYLV | no binding
11 | YRGKAFGV | binds
12 | YRGKAAGV | binds
13 | YRAGDFGV | no binding
14 | YTGTSAGV | no binding
15 | YKARGAVY | binds
16 | FRARGAAY | binds
17 | VTGTGAAD | no binding
18 | VAEGDAAD | no binding
19 | YRARGAAY | binds
20 | YKGRSAVY | no binding
21 | VRARGAAD | binds
22 | VKAASAVY | no binding
23 | DRRANFLY | no binding

Row | Variant | antigen binding call
24 | DREEGDGS | no binding
25 | YKARGAAY | binds
26 | DKATGDAY | no binding
27 | VEGTSAAY | no binding
28 | VRARGAAY | binds
29 | FRRTDFVA chain 1 C22Y | no binding
30 | ARGRSDVA | no binding
31 | AEEEGSAA | no binding
32 | ARGRGSVA | binds
33 | ARRRGSAA | binds
34 | ARRRGAAA | binds
35 | ARKTGAGA | no binding
36 | AETKGAAA | no binding
37 | ARGRGSAA | binds
38 | VETTDSWV | no binding
39 | VAERSFGV | no binding
40 | VEEAAAGV | no binding
41 | FTRESFAA | no binding
42 | ARAGSAWA | no binding
43 | ARAGDAVA | no binding
44 | ARAGGAAA | binds
45 | SKGRSDVF | no binding
46 | DAGKGAGD | no binding

Row | Variant | antigen binding call
47 | YKGKGSGF | binds
48 | SKGKGAGF | binds
49 | YKGKGFGF | no binding
50 | SKGRGAGS | binds
51 | SKGKGAGD | binds
52 | YKGKGAGF | binds
53 | DGEGGDWD | no binding
54 | VGRTSFGF | no binding
55 | YKAGGFWF | no binding
56 | YKAGGSLF | binds
57 | YKGKGSLF | binds
58 | VKGRADWF | no binding
59 | VTGEDDVV | no binding
60 | VKGRADAV | no binding
61 | SRGRGSSS | binds
62 | SGTADSSS | no binding
63 | SAGRGDGS | no binding
64 | SRGRGSLS | binds
65 | SRGRGVLV | no binding
66 | AATTDSSS | no binding
67 | ARGRGSSS | binds
68 | SEGRGDGA | no binding
69 | AKTKSDGV | no binding

Row | Variant | antigen binding call
70 | ATGGDSGD | no binding
71 | VEGRGDGA | no binding
72 | AKGRGDGA | no binding
73 | VKGRGVGA | binds
74 | YKGRGVGA | binds
75 | YAGRGDGA | no binding
76 | VTGGDDGY | no binding
77 | VTGGGDGS | no binding
78 | VEARGDGA | no binding
79 | VAGTGDGY | no binding
80 | ARERGDGY | no binding
81 | VRARGDGY | binds
82 | VRGGGDGY | binds
83 | VRGGDDGV | no binding
84 | VRGGSDGY | binds
85 | DAERTDGV | no binding
86 | AEAGADVV | no binding
87 | YRRRGALA | binds
88 | VRRRGALA | binds
89 | YAREGSGA | no binding
90 | YRRRGSLA | binds
91 | YRREGSLA | binds
92 | VTEGGALA | no binding

Row | Variant | antigen binding call
93 | VAEKGALA | no binding
94 | YTREGAVA | no binding
95 | VKGRADSV | no binding
96 | YRRGGALA | binds
97 | YREETSGA | no binding
98 | YRRRSSLA | binds
99 | ARARGSGA | no binding
100 | FKAGGSGA | no binding
101 | FRAGGSGA | binds
102 | FAARDSGA | no binding
103 | FRARGSGA | binds
104 | FRAGGAGA | binds
105 | FRARGAGA | binds
106 | FEAGDSGA | no binding
107 | DKGEGDLA | no binding
108 | VEEEGSGA | no binding
109 | YKREGSAV | no binding
110 | YRRGGSAV | binds
111 | YRRGSSAV | binds
112 | YRREGSVV | binds
113 | YRREGSAV | binds
114 | DRRGSDAV | no binding
115 | VATRAVGA | no binding

Row | Variant | antigen binding call
116 | VKGRSDAS | no binding
117 | DTGGGDAA | no binding
118 | FRRGSSAV | binds
119 | VRRGSDGV | no binding
120 | VRRGSSAV | binds
121 | VTTKSSAV | no binding
122 | FTREASAV | no binding
123 | VRTEDDWY | no binding
124 | SEEEGDVA | no binding
125 | YTTGGDVA | no binding
126 | VTAGDDGS | no binding
127 | DTTGSDVF | no binding
128 | YRTRSAAV | binds
129 | YRTRSSAV | binds
130 | YRRRGASF | binds
131 | YRRRGSSF | binds
132 | STGGNDAD | no binding
133 | YKGKGALA | binds
134 | YKGEGDLA | no binding
135 | YKAGGALA | binds
136 | YKGKGSLA | binds
137 | YKGKGFGA | no binding
138 | YKAGGFGA | no binding
